# IDE exosite FP: exo-site inhibitors of human IDE, primary screen, biochemical, fluorescence anisotropy, probe displacement | Insulin-degrading enzyme (Homo sapiens), P14735 | purified IDE, FL-6b probe fluorescence polarization; hits give low values | z-score at 20 µM | 17,000 compounds, 6.3% hits | AID 1259349, 2017;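 active means z-score of -3 or lower, meaning strong loss of probe binding signal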;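 further: His-tagged human IDE residues 42-1019 made in E. coli with 30 nM FL-6b probe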
# Target sequence (P14735 42-1019 limits assumed): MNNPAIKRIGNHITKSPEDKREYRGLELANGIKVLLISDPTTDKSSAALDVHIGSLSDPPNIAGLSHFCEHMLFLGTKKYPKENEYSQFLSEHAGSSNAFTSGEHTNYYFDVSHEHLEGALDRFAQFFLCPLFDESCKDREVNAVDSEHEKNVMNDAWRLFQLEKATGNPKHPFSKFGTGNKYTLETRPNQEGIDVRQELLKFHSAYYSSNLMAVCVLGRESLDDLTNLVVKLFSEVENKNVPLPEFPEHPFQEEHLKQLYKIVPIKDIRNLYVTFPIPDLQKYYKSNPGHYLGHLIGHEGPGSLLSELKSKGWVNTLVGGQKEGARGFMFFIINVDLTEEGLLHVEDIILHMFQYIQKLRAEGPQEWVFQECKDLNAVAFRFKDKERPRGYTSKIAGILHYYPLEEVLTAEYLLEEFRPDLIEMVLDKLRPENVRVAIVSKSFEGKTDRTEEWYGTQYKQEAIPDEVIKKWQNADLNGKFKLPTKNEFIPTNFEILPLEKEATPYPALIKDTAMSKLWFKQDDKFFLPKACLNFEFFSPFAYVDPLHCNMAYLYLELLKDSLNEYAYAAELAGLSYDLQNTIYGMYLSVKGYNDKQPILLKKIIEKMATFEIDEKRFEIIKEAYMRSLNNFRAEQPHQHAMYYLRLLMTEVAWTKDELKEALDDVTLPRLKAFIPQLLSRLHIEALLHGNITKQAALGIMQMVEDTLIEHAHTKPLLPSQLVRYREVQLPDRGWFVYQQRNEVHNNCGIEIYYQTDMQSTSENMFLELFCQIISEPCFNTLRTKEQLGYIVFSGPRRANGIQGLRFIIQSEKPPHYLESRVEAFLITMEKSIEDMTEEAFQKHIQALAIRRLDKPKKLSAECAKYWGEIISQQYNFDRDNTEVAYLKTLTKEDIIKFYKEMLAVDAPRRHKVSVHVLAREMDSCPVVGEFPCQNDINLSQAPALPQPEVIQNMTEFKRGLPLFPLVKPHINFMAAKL
# An asterisk follows results filed as active. Many of the other results were omitted from the sample, so hits are more common in it than they were.
SMILES,IDE exosite FP
CCC(=O)N1[C@H](CO)[C@H](c2ccc(C3=CCCC3)cc2)[C@@H]1CNC1CCCCC1,0.0078
C[C@@H](NC(=O)[C@H]1[C@H](CO)[C@H]2Cn3c(ccc(-c4ccccc4)c3=O)[C@H]2N1C)c1ccccc1,0.0021
COc1ccccc1NC(=O)N1CC(=O)N2[C@@H](CO)[C@H](c3ccc(C#Cc4ccccc4)cc3)[C@@H]2C1,-2
COc1cccc(-c2ccc(C3[C@@H]4CN(C(=O)Nc5ccccc5F)C[C@H]3N4)cc2)c1 (some centres not stated),-1.2
O=C(c1ccccc1)N1CC(=O)N2[C@H](CO)[C@H](c3ccc(C#Cc4ccccc4)cc3)[C@H]2C1,-5.3*
Cc1ccc(-c2ccc([C@H]3[C@H](CO)N4C(=O)CN(C(=O)c5cccnc5)C[C@@H]34)cc2)cc1,-3.2*
O=S(=O)(c1ccc(F)cc1)N1C[C@@H]2N[C@H](C1)C2c1ccc(/C=C/c2ccccc2)cc1 (some centres not stated),0.82
COCC(=O)N1CCCCN2[C@@H](CO)[C@H](c3ccc(C#Cc4ccc(OC)cc4)cc3)[C@@H]2C1,-3.1*
Cc1cccc(-c2ccc([C@H]3[C@H](CO)N4CCCCN(C(=O)c5ccc6c(c5)OCO6)C[C@@H]34)cc2)c1,-2.2
O=C(Nc1ccc(F)cc1)N1C[C@@H]2[C@H](c3ccccc31)[C@@H](CO)N2C(=O)c1ccncc1,2.7
COc1ccccc1NC(=O)N1CCCCN2[C@H](C1)[C@H](c1ccc(C#Cc3ccccc3)cc1)[C@@H]2CO,1.2
CCS(=O)(=O)N1[C@H](CO)[C@@H](c2ccc(C#CCC3CCCC3)cc2)[C@@H]1C#N,-0.39
O=C(c1cccnc1)N1CC(=O)N2[C@H](C1)[C@@H](c1ccc(-c3cccnc3)cc1)[C@@H]2CO,-1.9
O=S(=O)(c1ccccc1)N1CCCCN2[C@@H](CO)[C@@H](c3ccc(C#Cc4ccccc4)cc3)[C@@H]2C1,-5.9*
COc1cccc(CNC(=O)C[C@H]2CC[C@H]3[C@H](COc4ccc(NC(=O)c5cccs5)cc4C(=O)N3C)O2)c1,-0.3
C/C=C/c1ccc([C@@H]2[C@H]3CN(C(=O)Nc4cccc(OC)c4)CC(=O)N3[C@H]2CO)cc1,-1.5
O=C(Nc1ccccc1F)N1CC(=O)N2[C@H](C1)[C@@H](c1ccc(C#Cc3ccc(F)cc3)cc1)[C@@H]2CO,4.2
CN(C)C(=O)c1ccc(-c2ccc([C@H]3[C@H]4CN(C(=O)C5CC5)CCCCN4[C@H]3CO)cc2)cc1,2.2
C[C@@H]1CN([C@@H](C)CO)C(=O)c2cc(/C=C/c3ccccc3)cnc2O[C@H]1CN(C)S(=O)(=O)c1ccccc1F,-3.4*
CN1C(=O)c2cc(NC(=O)Nc3ccc(Cl)cc3)ccc2OC[C@H]2O[C@@H](CC(=O)NCCN3CCCCC3)CC[C@@H]21,-4.7*
CN(C)C(=O)C[C@H]1C[C@H]2c3cc(NC(=O)c4cccnc4)ccc3O[C@H]2[C@H](CO)O1,0.18
COc1cccc(S(=O)(=O)N2C[C@@H]3N[C@H](C2)C3c2ccc(-c3ccc(C(=O)N(C)C)cc3)cc2)c1 (some centres not stated),4.6
Cc1cccc(-c2ccc([C@@H]3[C@@H](CO)N4C(=O)CN(S(=O)(=O)c5cccc(F)c5)C[C@@H]34)cc2)c1,-0.98
O=C1CN(S(=O)(=O)c2ccccc2)C[C@@H]2[C@H](c3ccc(C#Cc4ccccc4)cc3)[C@H](CO)N12,-5.2*
O=C(Nc1ccc(F)cc1)N1CC(=O)N2[C@H](CO)[C@H](c3ccc(-c4ccc(F)cc4)cc3)[C@H]2C1,0.002
SMILES,IDE exosite FP
Cc1ccccc1-c1ccc([C@@H]2[C@@H](CO)N3C(=O)CN(C(=O)Nc4ccc(F)cc4)C[C@H]23)cc1,-1.4
CC(=O)N1CC2(C1)[C@H](c1ccc(-c3ccc(F)cc3)cc1)[C@@H](CO)N2CC1CC1,1.4
CN1C(=O)c2cc(NC(=O)Cc3cccs3)ccc2OC[C@H]2O[C@@H](CC(=O)NCCCN3CCOCC3)CC[C@@H]21,-0.5
CC(=O)N(C[C@H]1N[C@H](CO)[C@H]1c1ccc(-c2ccc(F)cc2)cc1)C(C)C,2.8
O=C(c1ccccn1)N1CC(=O)N2[C@H](CO)[C@@H](c3ccc(C#CCc4ccccc4)cc3)[C@H]2C1,-1.9
COc1ccc(NC(=O)N(C)C[C@@H]2OCc3ccccc3-c3ccccc3C(=O)N([C@@H](C)CO)C[C@H]2C)c(OC)c1,-0.3
COc1cccc(S(=O)(=O)N2CCCCN3[C@H](CO)[C@@H](c4ccc(-c5cccnc5)cc4)[C@@H]3C2)c1,-3.5*
C/C=C/c1ccc([C@@H]2[C@@H](CO)N(Cc3nccs3)C23CN(CC2CCCC2)C3)cc1,0.73
O=C(NCc1ccc(F)cc1)[C@H]1[C@H](CO)[C@H]2Cn3c(cccc3=O)[C@H]2N1C(=O)c1cccnc1,-0.14
C[C@@H]1CN([C@H](C)CO)C(=O)CCCn2nncc2CO[C@@H]1CN(C)Cc1ccccc1C(=O)O,-0.032
COc1ccccc1-c1ccc(C2[C@H]3CNC[C@@H]2N3S(=O)(=O)c2ccccc2C)cc1 (some centres not stated),4.7
CO[C@@H]1CN(C)C(=O)c2cc(NC(C)=O)ccc2OC[C@H](C)N(C(=O)Cc2ccccn2)C[C@H]1C,1.3
O=C(Nc1cc(F)ccc1F)N1CC(=O)N2[C@H](C1)[C@@H](c1ccc(/C=C/c3ccccc3)cc1)[C@@H]2CO,-1.5
COc1ccc(C#Cc2ccc([C@H]3[C@@H](CO)N4CCCCN(S(=O)(=O)c5ccccc5)C[C@@H]34)cc2)cc1,2.3

# Screening data: PubChem BioAssay, Broad Institute
